HSP90 refold inh: inhibitors of HSP90 luciferase refolding in rabbit reticulocyte lysate | inhibition, % at 5.6 µM | luciferase refolding luminescence, 3 h | 290,000 compounds, 0.91% hits;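 active means inhibition above the screen-wide mean plus 3 SD, computed separately per campaign, cut at about 16% in these data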;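 further: 0% = DMSO wells and 100% = 60 µM geldanamycin wells; inhibitors lower the luminescence because luciferase stays unfolded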
dFosB activator: enhances mouse delta FosB homodimer DNA binding; purified delta FosB, TAMRA-CDK5 oligo fluorescence polarization; percent of positive-control signal above neutral wells; activation, % at 25 µM; 340,000 compounds, 0.99% hits; AID 493131;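 active means mean activation above about 17%, with every replicate also reaching it, limit read from the data, passing the limit was not always enough; inconclusive means only one of the two conditions met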
Target sequence (P13346 whole entry, looked up): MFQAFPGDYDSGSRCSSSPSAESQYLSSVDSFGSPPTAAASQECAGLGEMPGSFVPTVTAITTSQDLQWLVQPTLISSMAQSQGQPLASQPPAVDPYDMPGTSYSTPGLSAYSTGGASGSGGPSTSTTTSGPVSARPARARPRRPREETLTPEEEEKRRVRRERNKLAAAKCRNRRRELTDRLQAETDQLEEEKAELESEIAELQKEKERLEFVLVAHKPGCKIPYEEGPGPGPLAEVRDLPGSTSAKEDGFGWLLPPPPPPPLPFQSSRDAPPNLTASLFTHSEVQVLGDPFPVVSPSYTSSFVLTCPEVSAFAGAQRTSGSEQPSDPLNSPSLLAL
HSF-1 act: increases HSF-1 driven luciferase reporter signal; NIH3T3-HGL HSF-1 luciferase reporter, MG132, 8 h; 100% = twice DMSO control signal; activation, % at 9 µM; 300,000 compounds, 1.7% hits;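 active means mean replicate activation of at least 50% with a set share of replicates each reaching 50%; inconclusive means only one of those two conditions met; inactive means mean below 50% and too few replicates reaching it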;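 further: 0% = median of the neutral control wells and 100% = twice that signal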
Platelet DG rel: platelet dense granule release activity | inhibition, %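 (compounds screened at 7.5 µM in platelet-rich plasma)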 | 300,000 compounds, 0.22% hits | AID 1663 | human platelet-rich plasma, SFLLRN dense granule ATP release, luminescence;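 active means mean replicate score, as percent of positive control, at or above 50; inconclusive means mean below 50 but at least one replicate at or above 50; inactive means mean and every replicate below 50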
MPTP block: permeability transition pore inhibition | AID 602449 | 360,000 compounds, 1.4% hits | inhibition, % at 10 µM | isolated mouse mitochondria, Ca2+ swelling absorbance, 30 min;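 active means inhibition of 50% or more, scaled per plate between neutral and stimulator controls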;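 further: 0% = DMSO wells given calcium and 100% = 1 mM EGTA wells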
HSF1 inhib: HSF1 inhibition; NIH3T3-HGL HSE-luciferase, MG132-induced, luminescence 8 h; stronger effect = lower value; activity change, negative = inhibition, % at 7.5 µM (by protocol); 300,000 compounds, 0.77% hits;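 active means more than half of replicate wells show activity change below -50%, luminescence cut by over half; inconclusive means some wells, but at most half, below -50%; inactive means no replicate well below -50%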;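 further: luciferase reports HSF-1 transcriptional activity via heat shock element; 0% = median of DMSO wells and -100% = zero luminescence signal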
Numbers without * were called inactive; u = inconclusive; x = no result shown. Rows were chosen to be rich in hits. Some 4.9% of all compounds tested hit in one or more screens of this group.

SMILES	HSP90 refold inh	dFosB activator	HSF-1 act	Platelet DG rel	MPTP block	HSF1 inhib
O=C(N=Nc1c(O)n(Cc2ccccc2)c2ccccc12)c1ccc(O)cc1	2.8	-5.4	62.1*	6.5	28.8	50.7
O=c1cc(CN2CCN(Cc3ccc(F)cc3)C(CCO)C2)[nH]c2ccccc12 (stereo not given)	-4.2	0.2	-2.4	4.8	0.9	5.6
CCc1c(C)c(C#N)c2nc3ccccc3n2c1Cl	-1.6	x	435.4*	13.1	x	378.3
Cc1cccc(OCc2nnc(SCC(=O)N(C(C)C)C(C)C)n2Cc2ccco2)c1C	-0.3	-13.3	60.1*	5.2	-2.3	36.7
NS(=O)(=O)c1ccc(NC(=O)/C=C/c2cccs2)cc1	0.6	7.8	2.6	-9.5	-1.3	4.4
Cc1ccccc1-n1nc(CSc2nc3ccccc3[nH]2)c(-c2ccccc2)c1N	2.9	-0.8	60.1*	-8.0	1.7	23.1
CC(NS(=O)(=O)c1ccc(Br)cc1)C(c1cccs1)N1CCOCC1 (stereo not given)	-3.0	-3.5	-16.3	1.0	-0.8	-2.6
COc1ccc(N=Cc2ccccc2O)cc1	x	-3.3	x	x	-0.1	x
O=C(CNC(=O)Cc1ccccc1)N=Nc1c(O)n(Cc2ccc3c(c2)OCO3)c2ccccc12	0.0	19.6*	2.3	5.2	3.0	-1.8
Cc1cccc(NC(=S)N2CCN(C(=O)c3ccco3)CC2)c1C	1.1	-11.2	60.5*	-6.6	-2.5	20.5
CCOC(=O)N1CCN(S(=O)(=O)N2CCCC(C(=O)NCc3cccc(OC)c3)C2)CC1 (stereo not given)	0.9	-3.5	-5.9	-11.2	-1.0	-5.2
CSC[C@H]1CN(Cc2cccnc2)C(=O)[C@@H]1CC(=O)Nc1ccc(Br)cc1	x	x	x	x	-0.9	x
Cc1[nH]n(-c2ccccc2)c(=O)c1Sc1ccc(Cl)cc1	3.2	2.9	-51.1	0.1	6.6	-39.4
CCCCNC(=O)CSc1nc(Cc2ccccc2)nc2ccccc12	0.3	-4.7	52.2*	-3.8	-0.4	36.1
O=C(COC(=O)COc1ccc(Br)cc1)NC1CCS(=O)(=O)C1 (stereo not given)	x	x	x	x	2.9	x
O=C(Nc1ccc(-c2nc3ccccc3o2)cc1)C1CCCO1 (stereo not given)	6.2	-21.4	27.8	55.8*	-1.0	8.0
CS(=O)(=O)c1ccc(NC(=O)c2cccc(S(=O)(=O)N3CCN(Cc4ccccc4)CC3)c2)cc1	-0.1	3.4	-0.3	7.6	-1.3	1.8
Cc1ccc(-c2nn(-c3ccccc3)cc2/C=N/NC(=O)c2ccncc2)o1	3.9	26.2*	-0.2	-9.7	0.1	-4.9
O=C(Nc1ccc(-c2cn3c(n2)SCC3)cc1)c1ccc2ccccc2n1	1.7	-10.7	5.6	-0.5	0.5	1.4
O=C(O)CCN1C(=O)/C(=C/c2ccc(-c3nc4ccccc4s3)o2)SC1=S	1.4	-13.1	0.4	-3.3	17.5	-5.4
COc1ccc(-c2cc(C(=O)N/N=C(\C)c3cccnc3)c3ccccc3n2)c(OC)c1	3.7	-10.6	2.5	-5.3	-1.1	-2.2
COc1ccc(NC(=O)C2CC(=O)NC(Nc3cccc(C)c3)=N2)cc1 (stereo not given)	0.6	-13.8	86.8*	-12.8	-2.1	32.2
COC(=O)c1c(C)[nH]c(C)c1-c1ccc(C)cc1	0.0	-3.4	1.9	1.0	-3.5	-3.0
O=C1C(Cl)=C(Nc2ccccc2)C(=O)c2ccccc21	1.0	-4.3	0.3	25.6	2.0	-6.3
CCOc1ccc(/C=N/NC(=O)c2ccoc2C)cc1OC	13.7	-8.0	13.4	49.8*	-0.5	19.8
SMILES	HSP90 refold inh	dFosB activator	HSF-1 act	Platelet DG rel	MPTP block	HSF1 inhib
O=C1CN(CC(=O)NC2CCCc3ccccc32)CCN1 (stereo not given)	3.3	-3.0	14.3	2.1	0.1	1.9
COc1cc(Cl)cc(/C=C/c2ccc3ccccc3n2)c1OC(C)=O	-4.1	-12.9	183.3*	6.7	2.2	158.4
COc1ccc(S(=O)(=O)N2CCC(C(=O)NCCC(=O)NCc3cccnc3)CC2)cc1	x	x	x	x	0.7	x
O=C(NCc1ccc(F)cc1)c1cc2c(s1)CCCC2	1.7	-11.0	-52.8	-3.7	-0.2	-39.2
COc1cccc(C(C)(O)c2nc(-c3cccc4cccnc34)cs2)c1 (stereo not given)	x	x	x	x	0.2	x
O=C(/C=C/Nc1ccccc1)c1ccccc1	-1.2	-6.1	87.7*	36.7	0.6	45.5
CCC(=O)Nc1ccc(C(=O)OCC(=O)c2ccc(C)c([N+](=O)[O-])c2)cc1	-0.1	-8.0	13.0	-1.0	0.7	0.5
COc1ccccc1NS(=O)(=O)c1cccc(NC(=O)CCNC(=O)c2ccccc2OC)c1	x	-10.5	x	x	-0.3	x
COc1ccc(C(C)=O)cc1CN1C(=O)C(Cc2ccccc2)ON=C1c1ncccc1C (stereo not given)	x	x	x	x	-0.5	x
O=C(O)C(=Cc1cccc([N+](=O)[O-])c1)c1ccc(Cl)cc1	x	-2.6	x	x	-1.7	x
CCc1ccc(C(O)c2ncc(-c3ccc4ccccc4c3)[nH]2)cc1 (stereo not given)	x	x	x	x	3.4	x
O=C(Nc1ccc(C(F)(F)F)cc1)c1ccc(NC(=O)C2CCCO2)cc1 (stereo not given)	-5.6	17.0*	-8.3	2.3	-0.3	-4.9
Cc1occc1C(=O)Nc1ccc(OCc2ccccc2)cc1	1.6	0.7	56.1*	33.1	-1.8	38.7
CSc1ccc(C2NC(=O)c3ccccc3N2)cc1 (stereo not given)	x	-4.4	68.6*	-3.6	1.2	45.5
Cc1ccc(Nc2nc3ccccc3s2)c(C)c1	3.4	-2.2	66.1*	0.0	0.7	10.8
CCOC(=O)c1ccc(NC(=O)Cn2ncc(Cl)c(Cl)c2=O)cc1	3.0	-7.4	-94.2	2.3	1.0	-93.5*
COc1ccc(O)c(/C=N/Nc2nc3ccccc3[nH]2)c1	5.8	-3.0	235.6*	6.1	-0.5	179.2
CCN(Cc1ccc2c(c1)OCO2)C(=O)/C=C/c1cccc(Br)c1	-5.0	-8.2	-79.7	2.6	-0.3	-73.9*
COc1ccccc1N1CCN(S(=O)(=O)CCNC(=O)CCc2ccccc2)CC1	x	x	x	x	-1.1	x
Oc1c(C(Nc2cccc(C(F)(F)F)c2)c2ccncc2)ccc2cccnc12 (stereo not given)	2.8	-3.1	-40.8	-1.8	-0.4	-31.0
COc1cccc(C(=O)Nc2ccc(C)cc2)c1	9.3	3.9	32.0	16.9	-4.0	21.1
COc1cc2cc(NC(C)=O)cc(NCc3ccccc3)c2cc1OC	-2.7	-6.4	66.4*	-3.9	0.1	27.7

High-throughput results: PubChem, several laboratories
